A selection: hits, their analogues and other compounds. The true share with any hit is near 1.3%.
GRK2 inh = inhibitors of human GRK2 displacing RNA aptamer; inhibition of aptamer binding, % at 10 µM; bead flow cytometry, FAM-aptamer displacement from GRK2; P25098; hit rate 0.59% among 330,000;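 active = inhibition of aptamer binding above 40%, roughly 3 SD of noise, on plates passing a quality check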;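 note: median bead fluorescence of bound FAM aptamer so fluorescent compounds give negative values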
VLA-4 inh = inhibition in a human VLA-4 binding assay; hit rate 0.2% among 330,000; VLA-4 expressing cells, ligand binding flow cytometry; AID 2557; inhibition, % (about 7 µM as worked out from the volumes in the protocol); in the data active = inhibition above about 50%
Bfl-1 A1 inh = inhibitors of the anti-apoptotic protein A1, read as caspase activation. AID 2462. caspase activation, % (concentration not given with the values). MEF A1-2A-BIM cells, Caspase-Glo 3/7 luminescence, 3 h; percent of clofoctol response, vehicle zero. hit rate 0.066% among 330,000;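 active = over half of replicate activation scores above 10%, or exactly half above 10 with the replicate mean above 10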
NTR1 ag = NTR1 (human) agonism. hit rate 0.17% among 330,000. NTR1-U2OS beta-arrestin-GFP spot imaging, agonist mode. activation, % at 20 µM. AID 493036. P30989;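 active = activation at or above 40% of the spot to cytoplasm intensity ratio, with at least 20 cells analyzed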;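 note: 0% = DMSO without peptide and 100% = 100 nM NTR1 peptide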
B2AR ag = human beta-2 adrenergic receptor agonism by FAP; P07550; Am2.2-beta2AR cells, FAP receptor internalization, flow cytometry; response, % (test concentration not listed); hit rate 0.43% among 340,000; AID 504454;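 active = response above a set limit, near 3 SD of response in nonfluorescent compounds, cut at about 42% in these data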
Target sequence (P07550 whole entry, looked up): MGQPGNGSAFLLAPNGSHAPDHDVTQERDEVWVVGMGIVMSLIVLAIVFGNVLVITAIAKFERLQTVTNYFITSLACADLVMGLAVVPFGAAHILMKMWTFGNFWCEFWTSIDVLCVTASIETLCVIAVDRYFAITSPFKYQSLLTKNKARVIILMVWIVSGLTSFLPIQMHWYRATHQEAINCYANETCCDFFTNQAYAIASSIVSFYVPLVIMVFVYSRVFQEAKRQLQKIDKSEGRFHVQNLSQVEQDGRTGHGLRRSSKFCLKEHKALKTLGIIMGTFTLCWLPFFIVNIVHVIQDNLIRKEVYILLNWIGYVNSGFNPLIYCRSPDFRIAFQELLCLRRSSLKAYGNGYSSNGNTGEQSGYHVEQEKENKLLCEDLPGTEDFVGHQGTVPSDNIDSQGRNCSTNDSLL
* marks the source's active call; other numbers are inactive results.

How did COc1cc2c(OC(C)=O)c3c(c(-c4ccc5c(c4)OCO5)c2cc1OC)C(=O)OC3 do in these assays?
GRK2 inh: 0; VLA-4 inh: 31; Bfl-1 A1 inh: 0; NTR1 ag: 11; B2AR ag: 59*

Results for O=C(CCC1CCCN(C(=O)c2cccc(F)c2)C1)N1CCN(c2ccccn2)CC1 (stereo unspecified) ?
GRK2 inh: 0; VLA-4 inh: -2; Bfl-1 A1 inh: 0; NTR1 ag: 0; B2AR ag: -9

How did O=C(Cc1ccccc1)Nc1nc(-c2ccc(F)c(F)c2)cs1 do in these assays?
GRK2 inh: 0; VLA-4 inh: 2; Bfl-1 A1 inh: 0; NTR1 ag: 0; B2AR ag: 1

What do the screens show for `O=C/C=C/c1c(-c2ccccc2)cc2oc3ccccc3cc1-2`?
GRK2 inh: 6; VLA-4 inh: 1; Bfl-1 A1 inh: 1; NTR1 ag: 4; B2AR ag: 64*

How did Cc1ccc(S(=O)(=O)N2CCN(C(=O)CCc3c[nH]c4ccccc34)CC2)c(C)c1 do in these assays?
GRK2 inh: 1; VLA-4 inh: 1; Bfl-1 A1 inh: -1; NTR1 ag: 0; B2AR ag: 9

How did C=C1CC(COc2cc(=O)oc3ccccc23)(c2ccccc2)OC1=O (stereo unspecified) do in these assays?
B2AR ag: 72*

How did CCC(=O)c1cc2c(C)cc(=O)oc2c(C)c1OC(=O)C(C)C do in these assays?
GRK2 inh: 1; VLA-4 inh: 1; Bfl-1 A1 inh: 1; NTR1 ag: 10; B2AR ag: 4

Results for CC(=O)OCCCNc1cc(Sc2ccc(Cl)cc2)c2nonc2c1[N+](=O)[O-] ?
GRK2 inh: 2; VLA-4 inh: 20; Bfl-1 A1 inh: 0; B2AR ag: 50*

How did CC(=O)NN1C(=O)/C(=C\c2ccc(O)cc2)SC1=S do in these assays?
GRK2 inh: 79*; VLA-4 inh: -8; Bfl-1 A1 inh: -5; NTR1 ag: 0; B2AR ag: -11

Results for COc1ccccc1COCC(O)CN1CCN(S(=O)(=O)c2cccc(F)c2)CC1 (stereo unspecified) ?
GRK2 inh: 2; VLA-4 inh: 1; Bfl-1 A1 inh: -1; NTR1 ag: -1; B2AR ag: -11

What do the screens show for `O=C1N[C@@H](Cc2ccccc2)COC(=O)[C@H](Cc2ccc(F)cc2)C/C=C\C[C@H]1CC(=O)N(CCO)Cc1ccccc1`?
GRK2 inh: 3; VLA-4 inh: 1; Bfl-1 A1 inh: 0; NTR1 ag: 9; B2AR ag: 13

Results for CCOc1ccc(-c2nn(-c3ccccc3)cc2/C=C2\SC(N)=NC2=O)cc1C ?
GRK2 inh: 0; VLA-4 inh: 14; Bfl-1 A1 inh: 3; NTR1 ag: 18; B2AR ag: 59*

Results for C=CC[C@H](CC(=O)N[C@H](CO)Cc1ccccc1)C(=O)N[C@H](COC(=O)[C@H](CC=C)CC(=O)OC(C)(C)C)Cc1c[nH]c2ccccc12 ?
GRK2 inh: 10; VLA-4 inh: -5; Bfl-1 A1 inh: 1; NTR1 ag: 1; B2AR ag: -2

How did COCCN(Cc1ccco1)C(=O)C1CCCN(c2ncnc3c2nc2n3CCCCC2)C1 (stereo unspecified) do in these assays?
GRK2 inh: 1; VLA-4 inh: -10; Bfl-1 A1 inh: 0; NTR1 ag: 0; B2AR ag: 1

Results for O=C(CN1CCN(c2ccccc2F)CC1)N1CCc2ccccc21 ?
GRK2 inh: 1; VLA-4 inh: 16; Bfl-1 A1 inh: 0; NTR1 ag: -1; B2AR ag: -4

How did COc1ccc(C(=O)NN(C)c2nc(-c3ccccc3)nnc2C(F)(F)F)cc1 do in these assays?
GRK2 inh: 0; VLA-4 inh: 8; Bfl-1 A1 inh: 0; NTR1 ag: 1; B2AR ag: 49*

Results for O=C(CO/N=C/c1ccccc1O)N1CCc2ccccc21 ?
GRK2 inh: 2; VLA-4 inh: 10; Bfl-1 A1 inh: -4; NTR1 ag: 1; B2AR ag: 72*

What do the screens show for `NC(=O)C1CCN(C2=C(Cl)C(=O)c3ccccc3C2=O)CC1`?
GRK2 inh: 0; VLA-4 inh: -3; Bfl-1 A1 inh: 0; NTR1 ag: 0; B2AR ag: 46*

How did Cc1ccc(S(=O)(=O)c2c(N)n(CCCN(C)C)c3nc4ccccc4nc23)cc1 do in these assays?
GRK2 inh: 1; VLA-4 inh: 0; Bfl-1 A1 inh: 0; NTR1 ag: 1; B2AR ag: 24

How did Cc1cccn2c(=O)c3cc(C(=O)NC4CCCCC4)c(=N)n(Cc4ccc(F)cc4)c3nc12 do in these assays?
GRK2 inh: 4; VLA-4 inh: -6; Bfl-1 A1 inh: 0; NTR1 ag: 14; B2AR ag: 78*

How did COc1ccc(CCNC(=O)CCOc2ccc(C)cc2)cc1OC do in these assays?
GRK2 inh: 0; VLA-4 inh: 23; Bfl-1 A1 inh: 6.1*; NTR1 ag: 0; B2AR ag: -7

What do the screens show for `Cc1noc(C)c1COC(=O)c1ccc(F)c(S(=O)(=O)N2CCOCC2)c1`?
GRK2 inh: 0; VLA-4 inh: -12; NTR1 ag: -2; B2AR ag: -4

What do the screens show for `CC(C(=O)O)N1C(=O)/C(=C/C=C/c2ccco2)SC1=S` (stereo unspecified)?
GRK2 inh: 98*; VLA-4 inh: 8; Bfl-1 A1 inh: -1; NTR1 ag: 0; B2AR ag: -1

Results for O=C(Nc1ccc(Cl)cc1)Nc1ccc2c(c1)OCO2 ?
GRK2 inh: 6; VLA-4 inh: -10; Bfl-1 A1 inh: -3; NTR1 ag: 1; B2AR ag: 1

What do the screens show for `O=c1oc2c(CN3CCN(CCO)CC3)c(O)ccc2cc1-c1ccccn1`?
GRK2 inh: 0; VLA-4 inh: 27; Bfl-1 A1 inh: 0; NTR1 ag: 2; B2AR ag: 43*

How did O=Cc1nc(-c2ccc(Cl)cc2)n2ccccc12 do in these assays?
GRK2 inh: 1; VLA-4 inh: 10; Bfl-1 A1 inh: 3; NTR1 ag: 0; B2AR ag: -21

How did C=CCOc1ccccc1C(=O)/C=C1/C(=O)Nc2ccccc21 do in these assays?
GRK2 inh: 9; VLA-4 inh: 9; Bfl-1 A1 inh: 0; NTR1 ag: 50*; B2AR ag: -6

What do the screens show for `CCOc1nc(OCC)c2[nH]c(C(=O)O)c(Br)c2n1`?
B2AR ag: -12

How did CCN(CC)S(=O)(=O)c1cccc2cccnc12 do in these assays?
GRK2 inh: 0; VLA-4 inh: 0; Bfl-1 A1 inh: 0; NTR1 ag: 0; B2AR ag: 0

How did Cc1[nH]c2ccccc2c1C(=O)COC(=O)C1CC(O)CN1S(=O)(=O)c1ccc(Cl)cc1 (stereo unspecified) do in these assays?
GRK2 inh: 0; VLA-4 inh: 4; NTR1 ag: 6; B2AR ag: -15

How did CCc1nnc(SCC(=O)NC2CC2)n1CC do in these assays?
GRK2 inh: 3; VLA-4 inh: 19; Bfl-1 A1 inh: 1; NTR1 ag: 0; B2AR ag: -1

How did CN1C(=O)C(CC#N)(C2(CC#N)C(=O)N(C)c3ccccc32)c2ccccc21 (stereo unspecified) do in these assays?
B2AR ag: 1

High-throughput results: PubChem, several laboratories
